{
  "source": "paper PMC4552634",
  "about": "“A New Set of Chemical Starting Points with Plasmodium falciparum Transmission-Blocking Potential for Antimalarial Drug Discovery” (PLoS ONE, 2015)",
  "note": "In all, about 13,000 compounds went through this assay and about 3,200 (25%) showed an effect of 50% or more. The list shows a part of the results.",
  "data": [
    {"system": "P. falciparum stage V gametocytes", "design": "BacTiter-Glo ATP luminescence viability of purified stage V gametocytes in 384-well plates, per cent inhibition versus DMSO", "details": "48 h, 5 µM; inhibitor", "units": {"% Inhibition": "%"}, "values": [
      {"smiles": "Oc1ccc(Nc2ccnc3cc(Cl)ccc23)cc1", "note": "[TCMDC-125528]", "% Inhibition": -45.78},
      {"smiles": "Cc1cc(N[C@@H](Cc2ccccc2)C(=O)NCCc2ccccc2)nc(NCC2CCCCC2)n1", "note": "[TCMDC-134934]", "% Inhibition": -20.83},
      {"smiles": "Cc1cc(N[C@@H](Cc2ccccc2)C(=O)NCc2cccc(F)c2)nc(NCC2CCCCC2)n1", "note": "[TCMDC-134928]", "% Inhibition": 5.769},
      {"smiles": "O=C(Cn1c(CCc2cccc(F)c2F)cc(=O)c2ccccc21)N(Cc1ccc(-c2ccc(C(F)(F)F)cc2)cc1)C1CCN(CCO)CC1", "note": "[TCMDC-141226]", "% Inhibition": 84.4},
      {"smiles": "O=S(=O)(NCCN1CCCC1)c1ccc(-c2cccc(CNCc3ccccc3)c2)s1", "note": "[TCMDC-132216]", "% Inhibition": 86.1},
      {"smiles": "COc1cc2c(c(Cl)c1OC)CCN(Cc1ccccc1)CC2c1ccc(NC(=O)C(F)(F)F)cc1", "note": "(stereo not shown) [TCMDC-132075]", "% Inhibition": 32.93},
      {"smiles": "N=c1c2c(n(Cc3ccccc3)c3c1CCC3)CCCC2", "note": "[TCMDC-124229]", "% Inhibition": -1.262},
      {"smiles": "Cc1cccc(-c2ccc(NC(=O)C3CCN(Cc4cccc(O)c4)CC3)cc2)c1", "note": "[TCMDC-124641]", "% Inhibition": 44.56},
      {"smiles": "CN(C)CCOc1ccc(N2CCN(CCCCNC(=O)c3ccc(NC(=O)c4ccc(Cl)cc4)cc3)CC2)cc1", "note": "[TCMDC-138289]", "% Inhibition": 85.59},
      {"smiles": "Cc1[nH]cnc1-c1cccc(NC(=O)c2cc3ccccc3s2)c1", "note": "[TCMDC-140418]", "% Inhibition": -4.001},
      {"smiles": "CC[C@H]1CN2CC[C@H]1C[C@H]2[C@H](O)c1cc(-c2ccccc2F)nc2ccc(OC)cc12", "note": "[TCMDC-141193]", "% Inhibition": 19.12},
      {"smiles": "CN(C)C(CNC(=O)c1cc(-c2ccncc2)c(-c2ccc(NC(=O)Nc3ccccc3)cc2)o1)c1ccccc1", "note": "(stereo not shown) [TCMDC-135763]", "% Inhibition": 0.5152},
      {"smiles": "CCOC(=O)c1c(CSc2ccccc2)oc2cc(CN(C)C)c(O)c(Cl)c12", "note": "[TCMDC-124095]", "% Inhibition": -76.05},
      {"smiles": "c1cncc(-c2cc(N3CCCCC3)nc(-c3ccncc3)n2)c1", "note": "[TCMDC-125594]", "% Inhibition": 3.34},
      {"smiles": "NC(N)=NN=Cc1cc2ccccc2c2ccccc12", "note": "[TCMDC-137671]", "% Inhibition": 48.28},
      {"smiles": "COc1cc2ncnc(NCCc3ccccc3Cl)c2cc1OC", "note": "[TCMDC-139495]", "% Inhibition": 5.438},
      {"smiles": "CN(C)Cc1ccc(-c2cccc(Nc3nccc(NCC(O)c4ccccc4)n3)c2)cc1", "note": "(stereo not drawn) [TCMDC-136467]", "% Inhibition": 95.23},
      {"smiles": "CCOc1ccc(N(CC)S(=O)(=O)c2cc(Br)cc3c2N(C(=O)C2CC2)CC3)cc1", "note": "[TCMDC-125469]", "% Inhibition": 14.82},
      {"smiles": "CN(C)CCCN(C)C(=O)c1cc2cc(-c3ccccc3)ccc2n1S(=O)(=O)c1ccccc1", "note": "[TCMDC-139127]", "% Inhibition": 25.92}
    ]}
  ]
}
